Compound activity from PubChem BioAssay.
The list is not random: actives were taken first. Their share in the collection is about 11%.
G9a inh: blocks human histone lysine methyltransferase G9a | Q96KQ7 | G9a H3K9 monomethylation, AlphaScreen, 2 h | Potency, µM (top dose mostly 102 µM), for inactives: at the highest dose activity, negative = inhibition, actives largely listed as inhibitors | 350,000 compounds, 8.8% hits | AID 504332; further: on the % scale 0 is the no-effect control and ±100 the full control effect; nearly all actives have a fitted effect of over 75% in size
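Chemiluminescent proximity detection of H3K9 monomethylation, read after 10 min bead incubation in the dark. Reaction: 20 nM G9a, 500 nM biotin-H3K9 peptide, 20 uM SAM cofactor, 2 h, room temperature, following 15 min enzyme-compound preincubation.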
BAZ2B block: BAZ2B (human) inhibition. Q9UIF8. AlphaScreen BAZ2B-H3K14Ac peptide displacement. Potency, µM (titrated, usually from 114 µM), for inactives: at the top dose activity change, negative = inhibition, actives largely listed as inhibitors. 360,000 compounds, 4.4% hits. AID 504333; further: on the % scale 0 is the no-effect control and ±100 the full control effect; nearly all actives have a fitted effect of over 60% in size
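AlphaScreen luminescence quantifies BAZ2B engagement of H3K14Ac peptide; the protein and biotinylated peptide are both at 50 nM final, buffer PBS pH 7.4 with 0.01% Tween-20, all steps at room temperature.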
HP1b binding inh: inhibitors of HP1-beta chromodomain binding to methylated histone tails; AlphaScreen HP1-beta / biotin-H3K9me3 peptide binding; Potency, µM (highest dose often 114 µM), for the others: at the highest dose activity change, negative = inhibition, actives largely listed as inhibitors; 390,000 compounds, 0.56% hits; AID 540317; further: nearly all actives have a fitted effect of over 70% in size
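HP1-beta protein (50 nM final) preincubated 30 min at room temperature with biotinylated H3(1-18)K9me3 peptide (50 nM) in PBS pH 7.4, 0.01% Tween-20, then compound added for 30 min. AlphaScreen streptavidin donor/nickel chelate acceptor beads (10 ug/mL final), 30 min dark, luminescence read.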
L3MBTL1 inh: L3MBTL1 (human) inhibition; Q9Y468; AlphaScreen L3MBTL1–H3K9me1 peptide binding; Potency, µM (titrated, usually from 57.1 µM), for the others: at the top dose activity, negative = inhibition, actives largely listed as inhibitors; 230,000 compounds, 0.66% hits; AID 485360; further: on the % scale 0 is the no-effect control and ±100 the full control effect; nearly all actives have a fitted effect of over 60% in size
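L3MBTL1 50 nM + b-AHA-H3(1-15)K9me1 75 nM, 30 min RT; compound added, 30 min RT; streptavidin donor/Ni-chelate acceptor beads 10 ug/mL each final, 30 min RT dark; AlphaScreen read.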
JMJD2A Tudor inh: blocks the human JMJD2A Tudor domain; AlphaScreen JMJD2A-Tudor / H3K4me3 peptide binding; Potency, µM (highest dose often 114 µM), inactives show at the top dose activity change, negative = inhibition, usual class: inhibitors; 390,000 compounds, 4.4% hits; AID 504339; further: on the % scale 0 is the no-effect control and ±100 the full control effect; nearly all actives have a fitted effect of over 50% in size
* hit, by the source's call; u = inconclusive; x = no result shown; ! = not active in a repeat; [ ] = dose if it differs, or a comment. The call rests on the fitted dose curve; in most records, active means well fitted inhibition curve with a large enough effect; inconclusive means small, poorly fitted or top-dose-only effect; inactive means no such curve, though single readings can be large or run the other way. Potency means the concentration at half of the fitted maximal effect.

SMILES	G9a inh	BAZ2B block	HP1b binding inh	L3MBTL1 inh	JMJD2A Tudor inh
CC(=O)n1c2c(c3ccccc31)OC(N)=C(C#N)C2c1cccc(Cl)c1Cl (centres undefined)	45µM*	3%	23%	3%	-19%
O=C(NNC(=O)C1C2CCCCC21)c1coc(=O)c(Br)c1 (centres undefined)	45µM*	u	29%	x	-22%
CC(=O)c1ccc(NC(=O)c2cc(S(=O)(=O)N3CCOCC3)ccc2C)cc1	10%	-8%	22%	x	-12%
Cc1cc(C)cc(NS(=O)(=O)c2cc(C(=O)NCc3ccccn3)ccc2Cl)c1	45%[59 µM]	-30%	27%	-2%	-11%
Cc1cccc(CNC(=O)c2ccc(N3Cc4ccccc4Oc4ncccc43)s2)c1	-5%[59 µM]	5%	31%	x	9%
COc1ccc(NC(=O)NC(C(F)(F)F)C(F)(F)F)cc1	-29%[12.7 µM]	5%	31%	x	2%
CCOC(=O)CNC(=O)CSc1nnc(-c2ccco2)n1Cc1ccco1	28µM*	-4%	28%	29%	28µM*
CCN(CC)c1ccc(S(=O)(=O)N2CCOCC2)cc1NC(=O)CSc1ccccc1	-30%	5%	7%	-9%	-10%
NC(=O)C1CCN(C(=O)CN2CCN(c3cccc(C(F)(F)F)c3)CC2)CC1	-25%	2%	-4%	4%	89µM*
O=C(O)c1c2c(nc3ccc(S(=O)(=O)N4CCC(C(=O)NC5CCCC5)CC4)cc13)CCCCC2	u	-6%	21%	-14%	-25%
COc1ccc(C(=S)N2CCCCCC2)cc1	6.3µM*	3%	u	u	89µM*
Cc1ccc(NC(=S)Nc2cc(C(=O)O)ccc2N2CC3CC(C2)c2cccc(=O)n2C3)cc1C (centres undefined)	40µM*	-19%	-4%	x	-11%
COc1ccc(Cn2c(CCC(=O)NCc3cccc(Cl)c3)nc3cccnc32)cc1	-13%[59 µM]	-35%	19%	x	-1%
O=C(NCCCN1CCN(c2ccc(F)cc2)CC1)c1cnn(-c2ccc(F)cc2)c1-n1cccc1	u	u	11%	x	u
COc1ccc2c(c1)c(CC(=O)Nc1cccc(F)c1C)c(C)n2C(=O)c1ccc(Cl)cc1	23%[59 µM]	0%	14%	x	-21%
CCn1c(SCC(=O)N2CCCCC2C)nnc1-c1ccco1 (centres undefined)	35µM*	4%	19%	x	-13%
COc1ccc(N2CCN(C(=O)c3ccc(SC)cc3OC)CC2)cc1	28µM*	-37%	-10%	u	-34%
Cc1ccc(-c2n[nH]c(=S)n2/N=C/C=C/c2ccccc2[N+](=O)[O-])cc1	0.28µM*	u	u	x	-36%
CC(=O)OCCCNc1cc(SCc2ccco2)c2nonc2c1[N+](=O)[O-]	u	u	u	u	50µM*
N#C/C(=C\c1ccc(-c2cccc([N+](=O)[O-])c2)o1)C(=O)N1CCOCC1	-1%	-11%	-2%	-9%	u
CN1CCC(N(C)S(=O)(=O)c2ccc(NC(=O)COc3ccc(F)cc3)cc2)CC1	11µM*	u	3%	u	-20%
CC(C)(C)C(=O)Cn1c(=O)n(-c2ccccc2)c(=O)c2c3c(sc21)CCC3	-32%[59 µM]	-11%	17%	x	-10%
CCOc1ccccc1NC(=O)CN1C(=O)COc2ccc(S(=O)(=O)N3CCOCC3)cc21	2%[59 µM]	-8%	9%	x	16µM*!
COc1n[nH]c(C(=O)Nc2nc3ccccc3s2)c1[N+](=O)[O-]	14µM*	56µM*	30%	-27%	-28%
CCCCN(C(=O)c1cc(OC)c(OC)c(OC)c1)C1=CC2CCC(C1)N2C (centres undefined)	56µM*	-3%	13%	4%	-21%
SMILES	G9a inh	BAZ2B block	HP1b binding inh	L3MBTL1 inh	JMJD2A Tudor inh
Cc1nn(C(C)C(=O)NCCCN2CCCCCC2)c(=O)c2c1sc1ccccc12 (centres undefined)	50µM*	-22%	16%	x	50µM*
COc1ccc(Nc2ncc(C(=O)N3CCN(c4ccc(F)cc4)CC3)c3ccccc23)cc1	-7%[59 µM]	-14%	21%	-7%	-25%
CCOC(=O)C1=NNC(C(=O)c2ccc(C)cc2)C1c1ccc(OC)cc1 (centres undefined)	50µM*	-33%	20%	x	-12%
COc1ccc(-c2nc3cc(C)ccn3c2NC(=O)c2cccc(F)c2)cc1	2%[59 µM]	-4%	12%	x	-19%
CCc1ccc(O)c(N=Cc2ccccc2O)c1	u	u	18%	x	u
COc1cc2c(=O)c(S(=O)(=O)c3ccc(C)cc3)cn(Cc3cccc(C)c3)c2cc1OC	-5%[59 µM]	-21%	39%	x	u
